# Measured values published in ChEMBL document CHEMBL1961873, “Compounds: GSK PKIS; Assays: Nanosyn kinase panel” (2012).
# Legend:
# [1] = molecular target: Protein kinase C gamma type (Homo sapiens) (UniProt P05129); details: at 1 µM;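 also: each value is an averaged percent inhibition of the enzyme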
# [2] = molecular target: T1, Protein kinase C iota type (Homo sapiens) (UniProt P41743); details: at 0.1 µM
# T1 sequence (whole entry): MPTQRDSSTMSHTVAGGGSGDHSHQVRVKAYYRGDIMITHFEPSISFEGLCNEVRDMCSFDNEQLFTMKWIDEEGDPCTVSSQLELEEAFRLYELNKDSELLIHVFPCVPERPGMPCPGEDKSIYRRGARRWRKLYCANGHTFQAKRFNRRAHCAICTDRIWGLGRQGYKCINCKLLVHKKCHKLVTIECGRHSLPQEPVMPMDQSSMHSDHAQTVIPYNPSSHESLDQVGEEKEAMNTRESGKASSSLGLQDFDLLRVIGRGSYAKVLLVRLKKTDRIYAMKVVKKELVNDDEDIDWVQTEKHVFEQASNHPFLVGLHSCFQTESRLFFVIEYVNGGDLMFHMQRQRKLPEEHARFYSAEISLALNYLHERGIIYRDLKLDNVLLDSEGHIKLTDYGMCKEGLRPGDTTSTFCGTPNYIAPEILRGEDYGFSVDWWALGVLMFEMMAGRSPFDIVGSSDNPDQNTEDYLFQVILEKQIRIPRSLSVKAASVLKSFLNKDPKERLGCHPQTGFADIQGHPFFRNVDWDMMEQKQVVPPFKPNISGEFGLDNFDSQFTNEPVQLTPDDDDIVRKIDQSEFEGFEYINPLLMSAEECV
# [3] = molecular target: T1, Protein kinase C iota type (Homo sapiens); details: at 1 µM
# [4] = molecular target: Protein kinase C theta type (Homo sapiens) (UniProt Q04759); details: at 0.1 µM
# [5] = molecular target: Protein kinase C theta type (Homo sapiens) (UniProt Q04759); details: at 1 µM
# [6] = molecular target: Protein kinase C beta type (Homo sapiens) (UniProt P05771); details: at 0.1 µM
# [7] = molecular target: Protein kinase C beta type (Homo sapiens) (UniProt P05771); details: at 1 µM
# [8] = molecular target: T2, Serine/threonine-protein kinase D1 (Homo sapiens) (UniProt Q15139); details: at 0.1 µM
# T2 sequence (whole entry): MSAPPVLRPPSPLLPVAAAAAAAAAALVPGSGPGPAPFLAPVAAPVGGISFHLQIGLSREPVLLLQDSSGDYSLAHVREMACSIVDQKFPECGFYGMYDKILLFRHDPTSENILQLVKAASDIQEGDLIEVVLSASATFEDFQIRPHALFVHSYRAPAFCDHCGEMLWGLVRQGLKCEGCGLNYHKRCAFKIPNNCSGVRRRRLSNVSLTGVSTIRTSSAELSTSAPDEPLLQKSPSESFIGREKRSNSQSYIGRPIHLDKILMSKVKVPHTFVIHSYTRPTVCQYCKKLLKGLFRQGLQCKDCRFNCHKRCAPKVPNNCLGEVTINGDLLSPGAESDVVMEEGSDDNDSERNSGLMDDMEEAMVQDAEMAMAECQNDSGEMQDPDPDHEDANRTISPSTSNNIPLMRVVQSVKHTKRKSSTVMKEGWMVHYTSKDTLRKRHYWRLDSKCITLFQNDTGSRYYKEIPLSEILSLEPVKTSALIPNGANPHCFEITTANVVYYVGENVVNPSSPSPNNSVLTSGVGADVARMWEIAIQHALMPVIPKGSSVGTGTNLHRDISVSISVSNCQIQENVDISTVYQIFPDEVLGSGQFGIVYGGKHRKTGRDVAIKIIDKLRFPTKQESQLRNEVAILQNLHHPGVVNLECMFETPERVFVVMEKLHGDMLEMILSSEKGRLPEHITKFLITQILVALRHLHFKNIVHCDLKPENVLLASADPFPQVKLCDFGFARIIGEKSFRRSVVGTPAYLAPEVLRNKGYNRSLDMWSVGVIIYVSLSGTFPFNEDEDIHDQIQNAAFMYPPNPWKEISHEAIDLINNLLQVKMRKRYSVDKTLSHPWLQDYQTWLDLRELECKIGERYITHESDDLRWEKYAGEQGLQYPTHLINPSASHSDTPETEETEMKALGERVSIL
# [9] = molecular target: T2, Serine/threonine-protein kinase D1 (Homo sapiens); details: at 1 µM
# [10] = molecular target: T3, Serine/threonine-protein kinase D2 (Homo sapiens) (UniProt Q9BZL6); details: at 0.1 µM
# T3 sequence (whole entry): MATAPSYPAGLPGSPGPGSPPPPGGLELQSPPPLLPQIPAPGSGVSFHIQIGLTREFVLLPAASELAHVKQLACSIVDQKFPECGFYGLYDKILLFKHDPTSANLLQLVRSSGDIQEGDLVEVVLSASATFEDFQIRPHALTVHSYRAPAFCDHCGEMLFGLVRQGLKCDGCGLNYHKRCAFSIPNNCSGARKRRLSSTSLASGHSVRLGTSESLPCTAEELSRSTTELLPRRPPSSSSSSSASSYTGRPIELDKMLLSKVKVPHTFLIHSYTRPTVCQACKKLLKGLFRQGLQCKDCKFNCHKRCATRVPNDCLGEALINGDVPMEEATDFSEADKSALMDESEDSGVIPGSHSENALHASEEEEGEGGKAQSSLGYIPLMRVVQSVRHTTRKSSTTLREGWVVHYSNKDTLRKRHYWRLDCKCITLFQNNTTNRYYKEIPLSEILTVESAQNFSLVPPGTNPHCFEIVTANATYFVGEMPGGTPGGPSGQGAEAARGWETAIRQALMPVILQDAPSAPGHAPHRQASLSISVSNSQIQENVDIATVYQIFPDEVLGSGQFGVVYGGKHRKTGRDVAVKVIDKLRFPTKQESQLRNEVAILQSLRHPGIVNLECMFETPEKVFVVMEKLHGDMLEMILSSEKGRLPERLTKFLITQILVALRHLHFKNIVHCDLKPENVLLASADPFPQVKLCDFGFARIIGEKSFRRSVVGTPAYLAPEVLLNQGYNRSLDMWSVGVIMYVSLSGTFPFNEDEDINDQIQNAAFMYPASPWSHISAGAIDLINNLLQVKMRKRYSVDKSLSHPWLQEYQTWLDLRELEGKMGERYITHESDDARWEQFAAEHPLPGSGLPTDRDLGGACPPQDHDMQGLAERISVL
# [11] = molecular target: T3, Serine/threonine-protein kinase D2 (Homo sapiens); details: at 1 µM
# [12] = molecular target: T4, Serine/threonine-protein kinase D3 (Homo sapiens) (UniProt O94806); details: at 0.1 µM
# T4 sequence (whole entry): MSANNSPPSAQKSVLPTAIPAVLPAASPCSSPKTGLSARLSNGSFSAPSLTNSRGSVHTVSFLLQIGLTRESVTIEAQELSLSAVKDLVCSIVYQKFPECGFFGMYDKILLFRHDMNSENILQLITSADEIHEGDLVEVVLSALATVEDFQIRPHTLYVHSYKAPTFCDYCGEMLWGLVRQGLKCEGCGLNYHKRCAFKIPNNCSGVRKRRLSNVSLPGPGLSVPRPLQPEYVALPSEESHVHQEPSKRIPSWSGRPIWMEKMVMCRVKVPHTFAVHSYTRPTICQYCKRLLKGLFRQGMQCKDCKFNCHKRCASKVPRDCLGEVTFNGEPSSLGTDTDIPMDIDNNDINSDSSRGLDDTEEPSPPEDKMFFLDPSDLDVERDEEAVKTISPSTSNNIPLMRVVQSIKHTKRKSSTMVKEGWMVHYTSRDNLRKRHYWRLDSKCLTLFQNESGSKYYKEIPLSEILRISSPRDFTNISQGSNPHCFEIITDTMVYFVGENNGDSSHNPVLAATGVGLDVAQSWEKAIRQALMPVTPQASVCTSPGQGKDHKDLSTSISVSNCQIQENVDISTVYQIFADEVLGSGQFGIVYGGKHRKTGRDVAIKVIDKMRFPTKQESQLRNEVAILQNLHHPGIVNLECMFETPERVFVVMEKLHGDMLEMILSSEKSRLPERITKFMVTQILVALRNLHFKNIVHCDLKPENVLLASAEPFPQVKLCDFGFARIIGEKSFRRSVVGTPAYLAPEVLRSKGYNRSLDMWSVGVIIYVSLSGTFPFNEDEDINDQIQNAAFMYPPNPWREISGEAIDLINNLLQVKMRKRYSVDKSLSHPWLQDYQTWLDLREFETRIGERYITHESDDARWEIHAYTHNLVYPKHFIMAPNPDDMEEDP
# [13] = molecular target: T4, Serine/threonine-protein kinase D3 (Homo sapiens); details: at 1 µM
# [14] = molecular target: T5, cGMP-dependent protein kinase 1 (Homo sapiens) (UniProt Q13976); details: at 0.1 µM
# T5 sequence (whole entry): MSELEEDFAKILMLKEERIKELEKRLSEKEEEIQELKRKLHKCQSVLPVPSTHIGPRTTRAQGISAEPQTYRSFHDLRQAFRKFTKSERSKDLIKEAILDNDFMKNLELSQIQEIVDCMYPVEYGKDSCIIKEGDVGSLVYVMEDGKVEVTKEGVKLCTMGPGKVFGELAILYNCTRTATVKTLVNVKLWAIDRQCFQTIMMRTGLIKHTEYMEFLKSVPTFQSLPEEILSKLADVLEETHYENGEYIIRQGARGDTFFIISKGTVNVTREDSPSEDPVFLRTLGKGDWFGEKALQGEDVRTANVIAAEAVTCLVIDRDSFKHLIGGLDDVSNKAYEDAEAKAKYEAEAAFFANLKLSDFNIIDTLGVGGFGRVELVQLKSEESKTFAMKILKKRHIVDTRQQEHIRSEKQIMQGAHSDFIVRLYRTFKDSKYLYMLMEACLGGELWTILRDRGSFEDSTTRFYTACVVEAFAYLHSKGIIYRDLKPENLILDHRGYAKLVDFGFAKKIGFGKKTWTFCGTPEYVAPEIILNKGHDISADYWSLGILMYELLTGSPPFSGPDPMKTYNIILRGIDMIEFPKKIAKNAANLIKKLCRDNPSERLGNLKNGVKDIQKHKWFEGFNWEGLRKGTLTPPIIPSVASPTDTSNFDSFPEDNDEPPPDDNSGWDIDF
# [15] = molecular target: T5, cGMP-dependent protein kinase 1 (Homo sapiens); details: at 1 µM
# [16] = molecular target: T6, cGMP-dependent protein kinase 2 (Homo sapiens) (UniProt Q13237); details: at 0.1 µM
# T6 sequence (whole entry): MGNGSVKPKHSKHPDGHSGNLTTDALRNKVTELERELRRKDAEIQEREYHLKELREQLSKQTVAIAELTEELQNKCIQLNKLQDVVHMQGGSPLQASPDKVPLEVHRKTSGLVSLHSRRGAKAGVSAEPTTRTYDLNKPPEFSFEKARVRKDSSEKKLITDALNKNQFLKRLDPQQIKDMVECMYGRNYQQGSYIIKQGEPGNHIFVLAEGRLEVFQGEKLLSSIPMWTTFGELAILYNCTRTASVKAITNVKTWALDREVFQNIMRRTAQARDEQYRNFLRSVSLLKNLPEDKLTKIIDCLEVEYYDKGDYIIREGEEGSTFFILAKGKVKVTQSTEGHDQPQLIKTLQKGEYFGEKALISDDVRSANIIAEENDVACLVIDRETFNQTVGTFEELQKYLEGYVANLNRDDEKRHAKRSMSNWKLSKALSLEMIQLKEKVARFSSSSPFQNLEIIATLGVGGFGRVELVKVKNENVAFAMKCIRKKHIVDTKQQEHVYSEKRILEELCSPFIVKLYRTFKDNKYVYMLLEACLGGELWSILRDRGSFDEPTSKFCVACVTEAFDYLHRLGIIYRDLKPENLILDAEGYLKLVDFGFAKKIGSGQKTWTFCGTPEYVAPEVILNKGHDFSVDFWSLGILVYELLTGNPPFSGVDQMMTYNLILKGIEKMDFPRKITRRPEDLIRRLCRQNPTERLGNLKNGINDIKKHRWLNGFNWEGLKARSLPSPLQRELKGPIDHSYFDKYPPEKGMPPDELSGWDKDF
# [17] = molecular target: T6, cGMP-dependent protein kinase 2 (Homo sapiens); details: at 1 µM
# [18] = molecular target: T7, cAMP-dependent protein kinase catalytic subunit PRKX (Homo sapiens) (UniProt P51817); details: at 0.1 µM
# T7 sequence (whole entry): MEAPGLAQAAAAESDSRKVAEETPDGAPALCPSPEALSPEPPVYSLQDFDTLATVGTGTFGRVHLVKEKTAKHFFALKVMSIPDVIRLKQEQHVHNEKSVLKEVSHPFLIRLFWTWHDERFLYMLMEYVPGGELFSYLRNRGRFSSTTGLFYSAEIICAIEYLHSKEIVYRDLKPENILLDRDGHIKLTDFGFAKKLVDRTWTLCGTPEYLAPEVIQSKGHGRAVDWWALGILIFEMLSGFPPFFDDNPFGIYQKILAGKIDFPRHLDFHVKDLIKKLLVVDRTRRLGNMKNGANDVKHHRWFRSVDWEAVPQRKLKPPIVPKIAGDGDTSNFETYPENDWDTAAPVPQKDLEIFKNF
# [19] = molecular target: T7, cAMP-dependent protein kinase catalytic subunit PRKX (Homo sapiens); details: at 1 µM
# [20] = molecular target: Rho-associated protein kinase 1 (Homo sapiens) (UniProt Q13464); details: at 0.1 µM;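 also: values are mean percent inhibition of ROCK1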
# Rho-associated protein kinase 1 (Homo sapiens), sequence (Q13464 2-1354 limits assumed): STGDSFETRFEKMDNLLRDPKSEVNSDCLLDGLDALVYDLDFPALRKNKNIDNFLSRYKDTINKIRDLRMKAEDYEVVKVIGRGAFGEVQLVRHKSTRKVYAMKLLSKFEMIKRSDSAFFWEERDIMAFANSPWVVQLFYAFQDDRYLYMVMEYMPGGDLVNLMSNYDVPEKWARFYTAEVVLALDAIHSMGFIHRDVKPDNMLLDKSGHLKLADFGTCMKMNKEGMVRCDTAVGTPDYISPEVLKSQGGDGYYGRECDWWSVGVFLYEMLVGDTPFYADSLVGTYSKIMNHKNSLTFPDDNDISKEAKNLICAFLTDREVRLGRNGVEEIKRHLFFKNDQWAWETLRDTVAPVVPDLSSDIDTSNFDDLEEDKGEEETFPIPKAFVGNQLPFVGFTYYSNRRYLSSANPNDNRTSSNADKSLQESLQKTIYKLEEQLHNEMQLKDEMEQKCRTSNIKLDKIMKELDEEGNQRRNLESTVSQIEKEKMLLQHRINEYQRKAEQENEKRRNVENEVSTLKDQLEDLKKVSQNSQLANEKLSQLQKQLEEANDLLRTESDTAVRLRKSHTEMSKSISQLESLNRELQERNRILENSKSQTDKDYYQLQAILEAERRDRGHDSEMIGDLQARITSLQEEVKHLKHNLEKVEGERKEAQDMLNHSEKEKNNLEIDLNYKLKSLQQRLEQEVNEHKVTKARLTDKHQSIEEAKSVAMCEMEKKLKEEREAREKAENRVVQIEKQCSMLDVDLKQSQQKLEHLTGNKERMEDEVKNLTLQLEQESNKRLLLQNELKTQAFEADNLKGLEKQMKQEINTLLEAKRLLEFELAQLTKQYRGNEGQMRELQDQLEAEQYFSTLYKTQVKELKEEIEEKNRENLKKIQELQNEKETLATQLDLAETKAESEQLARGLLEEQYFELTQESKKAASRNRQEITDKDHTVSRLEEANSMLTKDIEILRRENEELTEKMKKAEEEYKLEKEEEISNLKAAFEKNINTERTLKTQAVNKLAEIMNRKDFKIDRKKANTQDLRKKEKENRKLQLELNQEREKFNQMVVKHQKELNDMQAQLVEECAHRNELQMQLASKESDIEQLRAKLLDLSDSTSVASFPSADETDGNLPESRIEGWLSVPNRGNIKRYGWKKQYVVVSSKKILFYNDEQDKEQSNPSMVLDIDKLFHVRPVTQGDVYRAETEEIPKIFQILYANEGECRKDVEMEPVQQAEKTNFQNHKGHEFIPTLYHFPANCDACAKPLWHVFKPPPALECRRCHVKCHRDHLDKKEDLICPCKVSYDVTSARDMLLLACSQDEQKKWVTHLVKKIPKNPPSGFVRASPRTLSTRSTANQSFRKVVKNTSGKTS
# Protein kinase C theta type (Homo sapiens), sequence (Q04759 whole entry, looked up): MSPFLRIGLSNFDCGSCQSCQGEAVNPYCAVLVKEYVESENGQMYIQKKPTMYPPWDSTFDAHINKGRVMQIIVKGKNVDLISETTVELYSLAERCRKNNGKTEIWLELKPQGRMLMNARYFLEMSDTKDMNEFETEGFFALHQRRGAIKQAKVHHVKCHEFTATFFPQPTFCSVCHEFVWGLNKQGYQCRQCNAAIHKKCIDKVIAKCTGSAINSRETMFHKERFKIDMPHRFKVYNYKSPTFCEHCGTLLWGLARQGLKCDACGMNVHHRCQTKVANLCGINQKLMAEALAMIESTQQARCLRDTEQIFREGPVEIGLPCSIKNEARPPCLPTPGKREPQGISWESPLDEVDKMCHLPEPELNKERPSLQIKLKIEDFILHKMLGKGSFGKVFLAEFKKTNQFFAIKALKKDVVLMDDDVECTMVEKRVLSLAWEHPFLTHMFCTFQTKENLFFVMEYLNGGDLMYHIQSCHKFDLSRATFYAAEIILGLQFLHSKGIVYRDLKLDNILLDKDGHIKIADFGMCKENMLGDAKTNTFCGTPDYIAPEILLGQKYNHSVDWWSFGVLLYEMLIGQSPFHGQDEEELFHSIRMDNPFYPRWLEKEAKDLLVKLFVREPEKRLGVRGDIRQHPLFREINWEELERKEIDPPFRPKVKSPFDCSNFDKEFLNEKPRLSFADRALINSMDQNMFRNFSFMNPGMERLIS
# Protein kinase C beta type (Homo sapiens), sequence (P05771 2-671 limits assumed): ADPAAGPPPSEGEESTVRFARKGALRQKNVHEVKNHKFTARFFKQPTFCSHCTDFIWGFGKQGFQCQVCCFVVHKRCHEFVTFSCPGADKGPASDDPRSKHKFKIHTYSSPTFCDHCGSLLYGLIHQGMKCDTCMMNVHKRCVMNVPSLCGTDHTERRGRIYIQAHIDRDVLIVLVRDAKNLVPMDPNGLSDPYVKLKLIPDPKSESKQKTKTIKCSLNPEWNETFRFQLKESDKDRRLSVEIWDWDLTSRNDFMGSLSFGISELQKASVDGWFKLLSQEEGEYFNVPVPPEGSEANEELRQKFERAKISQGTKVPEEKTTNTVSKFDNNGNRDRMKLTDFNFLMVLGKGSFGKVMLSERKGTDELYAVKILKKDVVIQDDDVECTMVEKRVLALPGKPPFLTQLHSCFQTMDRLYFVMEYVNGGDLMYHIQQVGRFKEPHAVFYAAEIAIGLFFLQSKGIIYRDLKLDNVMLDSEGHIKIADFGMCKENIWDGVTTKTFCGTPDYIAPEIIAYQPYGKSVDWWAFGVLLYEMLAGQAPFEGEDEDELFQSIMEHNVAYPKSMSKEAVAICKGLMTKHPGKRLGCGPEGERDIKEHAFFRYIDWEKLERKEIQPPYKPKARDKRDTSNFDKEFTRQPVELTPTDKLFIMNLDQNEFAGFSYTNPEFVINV
Compound,inhibition [1] [%],inhibition [2] [%],inhibition [3] [%],inhibition [4] [%],inhibition [5] [%],inhibition [6] [%],inhibition [7] [%],inhibition [8] [%],inhibition [9] [%],inhibition [10] [%],inhibition [11] [%],inhibition [12] [%],inhibition [13] [%],inhibition [14] [%],inhibition [15] [%],inhibition [16] [%],inhibition [17] [%],inhibition [18] [%],inhibition [19] [%],inhibition [20] [%]
Cc1cc(O)cc(C)c1/C=C/c1cncc(C(=O)N(C)C)c1,4.07,0.51,1.32,0.96,0.78,0.19,3,1.61,2.79,-2.38,2.05,6.37,3,2.65,3.73,1.74,3.78,1.77,0.5,0.55
Oc1cccc(-c2nc(-c3ccccc3)[nH]c2-c2ccncc2)c1,5.82,1.08,0.18,2.11,3.65,0.99,7.1,3.05,5.51,3.64,7.13,2.71,4.25,2.56,5.69,1.58,6.36,2.36,2.93,0.52
COc1ccc(-c2nn3ncccc3c2-c2ccnc(Nc3cccc(C(F)(F)F)c3)n2)cc1,1.55,0.94,-0.08,1.65,0.8,1.35,2.07,3.56,3.79,1.6,3.1,3.18,3.3,1.97,2.64,1.78,2.6,2.11,1.89,0.25
ON=C1CCc2cc(-c3nc(C4CCNCC4)[nH]c3-c3ccncc3)ccc21,-1.84,-0.01,4.71,-0.55,1.23,0.45,7.96,0.36,5.6,1.54,9.97,1.39,8.68,-0.33,1.76,0.54,2.55,-0.73,-2.69,0.17
